# Compound activity (PubChem BioAssay)
# This is a sample that favours compounds with a hit; in the whole collection about 2.3% have one here.
# Rin1 Abl inh = inhibitors of Rin1-Abl protein binding, primary screen, biochemical, TR-FRET. Tyrosine-protein kinase ABL1 (Homo sapiens) + Ras and Rab interactor 1 (Homo sapiens), …. inhibition, % at 7.35 µM. 360,000 compounds, 0.4% hits; in the data active means inhibition above about 5%, passing the limit was not always enough
# IDE cell activ = human IDE activators in live cells, primary screen, fluorescence polarization, HEK cells, FAbeta-B substrate | Insulin-degrading enzyme (Homo sapiens), P14735 | FAbeta-B cleavage; 0% vehicle, 100% cell-free pure enzyme wells | activation, % at 5.96 µM | 340,000 compounds, 0.073% hits | AID 493087, 2011;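 active means activation above the mean of all tested compounds plus 3 SD, set per screening campaign, cut at about 17% in these data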
# IDE inh = human IDE inhibitors in live cells, primary screen, fluorescence polarization, HEK cells, FAbetaB substrate; FAbetaB cleavage; inhibition, % at 5.59 µM; 320,000 compounds, 0.41% hits; Insulin-degrading enzyme (Homo sapiens), P14735;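 active means percent inhibition above the average of all tested compounds plus 3 SD, set per screening campaign, cut at about 16% in these data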;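 further: IDE supplied by intact live HEK cells; FP after avidin binding of uncleaved biotin substrate so inhibition keeps polarization high; 0% = DMSO wells and 100% = 60 µM reference IDE inhibitor Ii1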
# TPT1 inh = Candida albicans TPT1 enzyme inhibitors, primary screen, biochemical, fluorescence polarization | recombinant caTPT1, FP RNA substrate dephosphorylation | AID 1962, 2009 | 300,000 compounds, 0.81% hits | inhibition, % at 5 µM | tRNA 2'-phosphotransferase TPT1 (Candida albicans SC5314);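 active means inhibition above the mean of all tested compounds plus 3 SD, set per screening campaign, cut at about 24% in these data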;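 further: plate controls were DMSO alone for no effect and ferristatin control at 100 nM for full effect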
# Calb FLC = C. albicans growth inhibition with fluconazole, primary screen, CaCi-2 strain, Alamar Blue fluorescence. C. albicans CaCi-2 (fluconazole-resistant clinical isolate) + fluconazole, 48 h. growth inhibition, % (concentration not given with the values). 300,000 compounds, 0.57% hits. AID 1979, 2009;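 active means growth inhibition above about 58% in most replicates, limit read from the data, passing the limit was not always enough; inconclusive means exactly half the replicates above a set limit; inactive means most replicates below a set limit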;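 further: all wells also contain fluconazole at 8 µg/ml as a sub-toxic cotreatment; 0% = median of DMSO wells and 100% = median of geldanamycin control wells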
# Rpn11 block = Rpn11 (PSMD14) deubiquitinase inhibitors, primary screen, biochemical, fluorescence polarization, uHTS | 26S proteasome non-ATPase regulatory subunit 14 (Homo sapiens), O00487 | human 26S proteasome, Ub4-pepOG fluorescence polarization; 20S core pre-blocked with epoxomicin | inhibition, % at 20 µM | 360,000 compounds, 0.59% hits;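 active means inhibition at 20 µM, scaled to each plate's controls, above about 33%, limit read from the data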
# The depositor's hits bear a star; ? = inconclusive; . = no result shown.
SMILES,Rin1 Abl inh,IDE cell activ,IDE inh,TPT1 inh,Calb FLC,Rpn11 block
CCOc1ccc(CNC(=O)Nc2ccccc2)cc1,0,3,0,-3,-4,2
COc1ccc(NC(=O)COC(=O)CCCC2=NS(=O)(=O)c3ccccc3N2)cc1,3,-2,-4,-2,-15,-9
O=C(N/N=C/c1ccc(O)c(O)c1O)/C(=C/c1ccc([N+](=O)[O-])cc1)NC(=O)c1ccccc1,15*,-20,2,-7,104*,18
Cc1ccc(N2C(=O)N(CC(=O)Nc3cc(F)ccc3C)C(=O)C2C)cc1 (configuration not stated),4,3,-4,0,.,16
CCOC(=O)c1ccccc1OCc1cc(/C=N/n2cnnc2)ccc1OC,0,4,1,1,102*,-1
CCN1C[C@@H]2[C@@H]3C(=O)N(C)C(=O)[C@@H]3[C@](CC)(C1=O)N2C(=O)c1ccc(Cl)cc1,3,-1,.,.,.,-2
COc1ccc(Cn2c(SCc3ccccc3C)nc3cc(OC)c(OC)cc3c2=N)cc1,-2,22*,6,2,47,9
CCOc1ccccc1C1C2=C(COC2=O)Nc2cc3c(cc21)OCO3 (configuration not stated),0,11,-2,1,83*,3
Cc1cc(C)c2nc(NNC(=O)c3cc(-c4cccs4)nc4ccccc34)sc2c1,0,2,-1,8,82*,22
O=C(COC(=O)CCc1c[nH]c(=O)[nH]1)Nc1cccc(Cl)c1,11*,-2,11,2,-7,-10
CC1(C)CC(N2CCCC2)=CC(=[N+]2CCCCCC2)C1,-2,2,11,1,88*,9
Oc1ccc(N2CCN(c3ncnc4sc(-c5ccccc5)cc34)CC2)cc1,-2,-11,.,.,100*,-3
CCn1c(SCC(=O)c2ccc(O)c(O)c2)nnc1-c1ccccc1OC,3,3,-3,-3,96*,-10
CCC(C(=O)Nc1cccnc1)n1c(=O)[nH]c2ccccc2c1=O (configuration not stated),0,6,4,-3,-4,0
Cc1ccc(OCCCCNC(C)c2ccccc2)c(C)c1 (configuration not stated),0,7,0,3,13,2
O=C(NC1CCCCC1)C(c1ccc2ncccc2c1)N(Cc1ccc(F)cc1)C(=O)c1ccc2c(c1)OCCO2 (configuration not stated),3,1,3,-2,87*,2
CCOC(=O)CC1C(=O)NCCN1C(=O)c1c(Cl)cccc1Cl (configuration not stated),-3,0,8,1,92*,1
COc1cc(OC)cc(N(C(=O)C2COc3ccccc3O2)C(C(=O)NC2CCCCC2)c2ccc(O)cc2)c1 (configuration not stated),-1,5,-2,-2,90*,5
O=[N+]([O-])c1cc(F)c2cccnc2c1O,1,1,0,1,61,-3
COc1cccc(NC(=O)CN(C)C(=O)CCN2C(=O)C3CC=CCC3C2=O)c1 (configuration not stated),2,6,.,.,.,-3
Cc1ccc(C2(c3ccccc3)NC(=O)N(CC(=O)NC3CCS(=O)(=O)C3)C2=O)cc1C (configuration not stated),0,1,-3,.,.,-4
Cc1ccc(N(CCC#N)C(=O)CSc2nc3ccccc3c(=O)[nH]2)cc1,3,-1,2,.,.,-2
CCOC(=O)c1sc(=S)n(-c2ccccc2Cl)c1C,6,-2,-3,1,25,-4
C#CCOCCOCCOCCNc1nc(N2CCN(C(=O)CCCCCCCCCCNC(=O)Cn3cc(C[C@@H](C)O)nn3)CC2)nc(N2CCN(C(=O)CCCCCCCCCCNC(=O)[C@@H]([C@H](C)CC)n3cc(CCCCCN)nn3)CC2)n1,10,26*,10,-4,.,7
